In one assay the target is Furin (Homo sapiens) (UniProt P09958). Description: Furin counterscreen qHTS for Zika virus inhibitors (AID 1347149). Note: nearly all actives have a fitted effect of over 70% in size. Note: potency is the fitted concentration of half-maximal effect. The essentials:
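Counterscreen measures cleavage of 2 microM BOC-RVRR-AMC, below its ~15 microM Km, by 5 nM full-length human furin at pH 7.0 after a 15-min compound preincubation. Inhibition derives from the 15-min fluorescence increase at 37C.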
On the technique in general: The purpose of a counterscreen is to sort out artefacts and off-target activity.

A short description of assay [1]: Confirmatory screen GU Rhodamine qHTS for Zika virus inhibitors qHTS (AID 1347157). Note: nearly all actives have a fitted effect of over 70% in size. Note: potency is the fitted concentration of half-maximal effect. The gist of the method: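 Percent inhibition derives from the 15-min fluorescence change (ex 480, em 540 nm), normalized to no-enzyme and no-inhibitor wells. Reactions contained 25 nM NS2B-NS3 complex and 1.5 microM substrate in 10 mM Tris-HCl pH 8.0.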
(In general: Quantitative high-throughput screening tests each substance at several concentrations.)

Assay [2] in a line: Confirmatory screen NINDS Rhodamine qHTS for Zika virus inhibitors (AID 1347161). Note: nearly all actives have a fitted effect of over 60% in size. Note: potency is the fitted concentration of half-maximal effect. The gist of the method:
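In 10 mM Tris-HCl pH 8.0 containing 0.01% Tween 20, linked NS2B-NS3 protease (25 nM final) is exposed to test compounds for 15 min. Cleavage of 1.5 microM Rhodamine110 substrate is tracked by fluorescence over 15 min.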

Assay [3] is described as follows: ZIKV-mCherry secondary qHTS for Zika virus inhibitors (AID 1347158). Note: top concentration of the series differs between compounds. The gist of the method:
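Compounds were tested in Vero monkey kidney cells infected with recombinant mCherry-expressing Zika virus at MOI 1 for 48-72 h at 37 °C. Fixed cells were nuclear-stained and imaged, and infection rate was taken as the fraction of mCherry-positive cells.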

The subject of assay [4] is Zika virus NS2B-NS3 protease (linked). In words: 384 well plate NINDS AMC confirmatory qHTS for Zika virus inhibitors (AID 1347163). Note: nearly all actives have a fitted effect of over 50% in size. Note: potency is the fitted concentration of half-maximal effect. The essentials: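 Fluorescence at 355/460 nm was read after 25 minutes of cleavage of 30 microM Ac-VKTGKR-AMC at room temperature, in the dark. Before substrate addition, compounds (up to 1 mM final) sat ~15 minutes with 5, 30 or 60 nM linked protease. Signals were normalized to no-enzyme and no-inhibitor wells.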

The subject of assay [5] is Zika virus NS2B-NS3 protease (linked construct). In words: 384 well plate NINDS Rhodamine confirmatory qHTS for Zika virus inhibitors (AID 1347164).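 Note: fluorescence from protease cleavage of Ac-LKRR-rhodamine 110 substrate; potency is the fitted concentration of half-maximal effect; nearly all actives have a fitted effect of over 65% in size.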 The essentials: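 Linked protease at a final 5 nM, 30 nM or 60 nM was preincubated ~15 min with compounds, then given 10 microM Ac-LKRR-Rhodamine 110. Fluorescence (ex 485/em 538 nm) after 25 min in the dark at room temperature.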

Assay [6] is described as follows: Tertiary RLuc qRT-PCR qHTS assay for Zika virus inhibitors (AID 1347169). Note: top concentration of the series differs between compounds; nearly all actives have a fitted effect of over 55% in size. The essentials: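 Vero cells (1,000 per well) plated overnight at 37 degrees C, treated with compound in DMSO, then infected with recombinant ZIKV-RLuc (Cambodian) at MOI 1-2 for 48-72 hrs. Live-cell Renilla luciferase substrate added; luminescence read after 1-1.5 hrs.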
(In general: Quantitative PCR measures a nucleic acid by following its amplification.)

Results filed as inconclusive are left out. Activity calls are given as the source filed them. Calls come from the whole dose curve; as a rule, active = well fitted curve in the direction sought with a large enough effect; inconclusive = small, poorly fitted or top-dose-only effect, or another doubt; inactive = no such curve, though single readings can be large; an effect the other way counts as inactive or inconclusive.

Chain of Furin (Homo sapiens) (P09958 whole entry, looked up): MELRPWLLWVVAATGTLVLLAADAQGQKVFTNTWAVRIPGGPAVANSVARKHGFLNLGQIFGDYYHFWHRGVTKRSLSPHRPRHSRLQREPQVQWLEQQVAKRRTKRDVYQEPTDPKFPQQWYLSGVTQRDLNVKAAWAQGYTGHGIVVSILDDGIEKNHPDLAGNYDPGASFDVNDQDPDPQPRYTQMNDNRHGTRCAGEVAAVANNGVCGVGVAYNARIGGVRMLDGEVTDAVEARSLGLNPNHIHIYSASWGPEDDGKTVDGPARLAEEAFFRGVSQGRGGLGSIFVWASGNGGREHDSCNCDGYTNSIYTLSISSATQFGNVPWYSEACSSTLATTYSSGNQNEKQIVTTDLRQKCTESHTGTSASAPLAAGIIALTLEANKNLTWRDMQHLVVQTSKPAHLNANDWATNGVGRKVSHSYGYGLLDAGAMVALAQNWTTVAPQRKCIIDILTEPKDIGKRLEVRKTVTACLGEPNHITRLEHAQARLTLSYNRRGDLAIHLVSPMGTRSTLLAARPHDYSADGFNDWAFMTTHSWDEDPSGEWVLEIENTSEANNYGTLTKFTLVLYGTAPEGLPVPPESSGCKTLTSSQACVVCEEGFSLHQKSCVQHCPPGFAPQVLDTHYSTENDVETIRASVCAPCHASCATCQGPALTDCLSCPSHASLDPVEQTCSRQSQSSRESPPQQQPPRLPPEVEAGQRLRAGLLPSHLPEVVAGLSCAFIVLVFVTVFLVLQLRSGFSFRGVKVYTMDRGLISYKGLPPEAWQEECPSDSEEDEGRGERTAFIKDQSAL

With `CCc1ccc(S(=O)(=O)Nc2cc3c(C(=O)OCc4ccccc4)c(C)oc3c3ccccc23)cc1`, the Potency result (with Furin (Homo sapiens); in assay [1]; in assay [2]) was “inactive” each time.
As for `O=C(O)c1cc(-c2ccc(C(F)(F)F)cc2)nc2n[nH]c(-c3ccccc3)c12`, the results for the Potency (with Furin (Homo sapiens); in assay [1]; in assay [5]) were 52.7 µM (active), 63.1 µM (active) and 141 µM (active), respectively. For the same molecule, the Potency entry in assay [3], in assay [4] and in assay [6] was “inactive” each time.
As to `O=C1OCC2=C1C(c1cccc(Cl)c1)CC(=O)N2c1ccc(C(F)(F)F)cc1` (stereo unspecified), the Potency entry (with Furin (Homo sapiens); in assay [1]; in assay [2]) was “inactive” in each case.
As to `O=C(OCC#CCSc1nnc(-c2cccc3ccccc23)o1)c1ccc(Cl)c(C(F)(F)F)c1`, the Potency with Furin (Homo sapiens) is 52.7 µM (active); in assay [1], 25.1 µM (active). Also, the Potency result in assay [2] and in assay [6] was “inactive” in each case.
As to `O=c1oc2ccccc2cc1-c1nnc(Nc2ccc(Cl)cc2Cl)s1`, the Potency result (in the assay with Furin (Homo sapiens); in assay [6]) was “inactive” each time. In addition, the Potency in assay [1] is 31.6 µM (active); in assay [2], 15.8 µM (active); in assay [4], 50.1 µM (active).

These data come from PubChem BioAssay (NCATS).
